Measurements as given in PubChem BioAssay (Tox21).
Values joined by “and” are separate entries in the source; they are usually repeats but may differ in a detail not shown here. Equal values may be shown once. Inconclusive results are not listed. The source holds several records for some structures; these can differ, active in one and inactive in another. Active and inactive are the calls of the source. Unless noted, the call rests on the fitted dose curve; in most records, active means well fitted curve in the direction sought with a large enough effect in the repeat runs; inconclusive means weak or mixed curves; inactive means no such curve, though single readings can be large; an effect the other way counts as inactive or inconclusive.

Key:
[1] = biological target: Thyrotropin receptor (Homo sapiens) (UniProt P16473); assay: qHTS assay to identify small molecule agonists of the thyroid stimulating hormone receptor (TSHR) signaling pathway (AID 1224843; calls by dose curve; further: nearly all actives have a fitted effect of over 45% in size)
Sequence of Thyrotropin receptor (Homo sapiens) (P16473 whole entry, looked up): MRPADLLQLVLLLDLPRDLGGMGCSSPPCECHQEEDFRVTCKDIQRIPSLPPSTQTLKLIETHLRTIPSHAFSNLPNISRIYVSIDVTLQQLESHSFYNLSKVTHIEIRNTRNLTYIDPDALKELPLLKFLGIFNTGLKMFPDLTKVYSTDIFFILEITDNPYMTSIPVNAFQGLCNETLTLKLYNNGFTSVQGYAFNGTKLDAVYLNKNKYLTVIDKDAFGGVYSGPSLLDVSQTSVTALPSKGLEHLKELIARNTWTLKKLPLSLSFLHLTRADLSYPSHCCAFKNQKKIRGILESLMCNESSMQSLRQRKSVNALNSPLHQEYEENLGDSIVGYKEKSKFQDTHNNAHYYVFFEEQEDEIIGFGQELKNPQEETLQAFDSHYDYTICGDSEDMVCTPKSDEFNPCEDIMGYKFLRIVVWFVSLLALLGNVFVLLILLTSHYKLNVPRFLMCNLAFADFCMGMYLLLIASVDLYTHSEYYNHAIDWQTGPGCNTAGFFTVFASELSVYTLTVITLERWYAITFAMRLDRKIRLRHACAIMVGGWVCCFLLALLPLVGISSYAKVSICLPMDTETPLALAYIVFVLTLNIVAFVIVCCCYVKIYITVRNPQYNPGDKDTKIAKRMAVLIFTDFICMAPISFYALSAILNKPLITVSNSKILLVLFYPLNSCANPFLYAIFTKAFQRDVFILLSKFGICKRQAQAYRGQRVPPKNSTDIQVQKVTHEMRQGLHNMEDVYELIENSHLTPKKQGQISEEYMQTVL
In short: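 TSHR-expressing HEK293 cells (800 per well) were exposed to compounds for 30 min at room temperature. cAMP was then detected by HTRF competition with cAMP-d2 and anti-cAMP cryptate, read after 1 h at room temperature. Fifteen concentrations, triplicate.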

[2] = qHTS assay to identify small molecule agonists of the hypoxia (HIF-1) signaling pathway - cell viability counter screen (AID 1224844; calls by dose curve; further: nearly all actives have a fitted effect of over 50% in size; further: potency means the concentration at half of the fitted maximal effect)
In short: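 Tox21 10K compounds were added to HRE-bla ME-180 cells (0.5% dialyzed FBS) and incubated 17 hrs at 37C; ATP-based CellTiter-Glo luminescence then reported cell viability in the same wells.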

[3] = qHTS assay to identify small molecule agonists of H2AX (AID 1224845; active means well fitted activation curve with a large enough effect in the signal ratio in the repeat runs, not every such curve was filed as active; the % refers to the signal ratio)
In short: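 Wild-type CHO-K1 cells plated overnight, then exposed 3 hr at 37C to compounds at 15 concentrations (0.76% DMSO). Lysed, then HTRF anti-pH2AX(S139)-cryptate/anti-H2AX-d2 detection after 24 hr at room temperature; emissions 665 and 620 nm.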

[4] = qHTS assay to identify small molecule agonists of the hypoxia (HIF-1) signaling pathway (AID 1224846; active means well fitted activation curve with a large enough effect in the signal ratio in the repeat runs, not every such curve was filed as active; the % refers to the signal ratio)
In short: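 Steps: seed ME-180 HRE-bla cells (2,000/well, 0.5% dialyzed FBS); incubate 5 hrs at 37C; pin-transfer compounds or DMSO; incubate 17 hrs; add LiveBLAzer B/G substrate CCF4-AM; measure reporter activation by FRET.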

[5] = qHTS assay to identify small molecule agonists of H2AX - cell viability counter screen (AID 1224847; calls by dose curve; further: top concentration of the series differs between compounds; nearly all actives have a fitted effect of over 30% in size)
In short: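 After overnight plating of 1000 CHO-K1 cells per well, a 15-concentration compound series was applied for 3 hr at 37C. Luminescence from CellTiter-Glo, read following 30 min at room temperature, reflected cell viability.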

[6] = qHTS RealTime-Glo MT Cell Viability Assay in HepG2 cells - 24 hour (AID 1224867); further: nearly all actives have a fitted effect of over 50% in size; further: potency means the concentration at half of the fitted maximal effect
In short: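 HepG2 cells (600/well) were dispensed with RealTime-Glo reagents, incubated 5 h at 37 °C, then treated with compounds in DMSO for up to 40 h. Nonlytic NanoLuc luminescence reflecting viable cells was read at each stated time point.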

[7] = qHTS RealTime-Glo MT Cell Viability Assay in HEK293 cells - 32 hour (AID 1224868); further: nearly all actives have a fitted effect of over 50% in size; further: potency means the concentration at half of the fitted maximal effect
In short: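 HEK293 cells seeded with NanoLuc/prosubstrate reagent, rested 5 h at 37 C, then dosed and kept at 37 C up to 40 h. Nonlytic real-time luminescence from viable cells read at 0, 8, 16, 24, 32 and 40 h.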

[8] = A CellTox Green Cytotoxicity Assay to monitor cytotoxicity in HEK293 cells - 0 hour (AID 1224869); further: nearly all actives have a fitted effect of over 50% in size
In short: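 Cytotoxicity was tracked continuously in HEK293 cells by a DNA-binding dye excluded from viable cells. Compounds were transferred in DMSO 5 h after seeding; fluorescence was recorded at intervals up to 40 h.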

[9] = qHTS assay to identify small molecule antagonists of the estrogen related receptor (ERR) signaling pathway from Tox21 library (AID 1224848); further: nearly all actives have a fitted effect of over 50% in size; further: potency means the concentration at half of the fitted maximal effect
In short: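 Cells: ERR line, 2,000/well; 6 h preincubation 37 C/5% CO2. Cpd in DMSO via pin tool; 18 h, 37 C. ONE-Glo, 30 min RT, luminescence.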

[10] = qHTS assay to identify small molecule agonists of the estrogen related receptor (ERR) signaling pathway from Tox21 library (AID 1224849; calls by dose curve; further: nearly all actives have a fitted effect of over 15% in size); conditions: ERR reporter cell line, ONE-Glo luciferase, 18 h
In short: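 Agonist signal is luciferase luminescence from an ERR reporter cell line treated 18 h at 37 C with DMSO-dissolved compounds, read 30 min after ONE-Glo addition at room temperature.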
On the % scale 0 is the no-effect control and ±100 the full control effect.

O=C1NC(=O)c2ccccc21
inactive: outcome [1] | Potency [2] | outcome [3] | outcome [4] | outcome [5] | Potency [6] | Potency [7] | outcome [8]

Nc1ccc(S(=O)(=O)Nc2nccs2)cc1
inactive: Potency [2] | outcome [3] | outcome [5] | Potency [9] | activity change, positive = activation ([10]; at 42.5 µM (top of the series)) 5.51% | activity change, positive = activation ([10]; at 92.4 µM (top of the series)) -7.05% and 5.21% and 6.11% | Potency [6] | Potency [7] | outcome [8]

CCC1(c2ccccc2)C(=O)NCNC1=O
inactive: Potency [2] | outcome [3] | outcome [5] | Potency [6] | Potency [7] | outcome [8]

Cn1cc[nH]c1=S
inactive: Potency [2] | outcome [5] | Potency [6] | Potency [7] | outcome [8]

O=S(=O)(O)c1ccc2cc(O)ccc2c1
inactive: Potency [2] | outcome [4] | outcome [5] | Potency [6] | Potency [7] | outcome [8]

NC(N)=NC(=O)c1nc(Cl)c(N)nc1N
inactive: Potency [2] | outcome [5] | Potency [6] | Potency [7] | outcome [8]

C[C@]12C=CC(=O)C=C1CC[C@@H]1[C@@H]2[C@@H](O)C[C@@]2(C)[C@H]1CC[C@]2(O)C(=O)CO
inactive: Potency [2] | outcome [5] | Potency [6] | Potency [7] | outcome [8]

O=C(O)C(=O)O
inactive: Potency [2] | outcome [4] | outcome [5] | Potency [6] | Potency [7] | outcome [8]

N=C(N)c1ccc(OCCCCCOc2ccc(C(=N)N)cc2)cc1
inactive: Potency [2] | outcome [4] | outcome [5] | Potency [6] | outcome [8]
active: Potency [7] 12.2 µM and 16.6 µM

c1ccc2[nH]ccc2c1
6.07 µM (active) and inactive: Potency [6]
2.39 µM (active) and inactive: Potency [9]
17.1 µM (active) and inactive: Potency [2]
2.15 µM (active) and inactive: Potency [7]
inactive: outcome [4] | outcome [5] | outcome [8]

Nc1ccc(S(=O)(=O)c2ccc(N)cc2)cc1
inactive: Potency [2] | outcome [5] | Potency [6] | Potency [7] | outcome [8]

O=C(O)c1cccnc1
inactive: Potency [2] | outcome [4] | outcome [5] | Potency [6] | Potency [7] | outcome [8]

O=C(C1CCCCC1)N1CC(=O)N2CCc3ccccc3C2C1 (stereo not drawn)
inactive: Potency [2] | outcome [5] | Potency [9] | Potency [6] | Potency [7] | outcome [8]

CC(C)(Oc1ccc(C2CC2(Cl)Cl)cc1)C(=O)O (stereo not drawn)
inactive: Potency [2] | outcome [4] | outcome [5] | Potency [6] | Potency [7] | outcome [8]

Cn1c(=O)c2[nH]cnc2n(C)c1=O
inactive: Potency [2] | outcome [5] | Potency [6] | Potency [7] | outcome [8]

CC(O)CO (stereo not drawn)
inactive: Potency [2] | outcome [4] | outcome [5] | Potency [9] | Potency [6] | Potency [7] | outcome [8]

COc1c2occc2cc2ccc(=O)oc12
inactive: Potency [2] | outcome [3] | outcome [5] | Potency [6] | outcome [8]
inactive and 21.9 µM (active): Potency [7]

O=c1ccc2ccccc2o1
inactive: Potency [2] | outcome [4] | outcome [5] | Potency [6] | Potency [7] | outcome [8]

O=C(O)/C=C\C(=O)O
inactive: Potency [2] | outcome [4] | outcome [5] | Potency [6] | Potency [7] | outcome [8]

Cc1cn([C@H]2C[C@H](N=[N+]=[N-])[C@@H](CO)O2)c(=O)[nH]c1=O
inactive: Potency [2] | outcome [3] | outcome [5] | Potency [9] | Potency [6] | Potency [7] | outcome [8]

COc1ccc2[nH]cc(CCNC(C)=O)c2c1
inactive: Potency [2] | outcome [5] | Potency [9] | Potency [6] | Potency [7] | outcome [8]

CCCCCCCCCCCCCCCC(=O)O
inactive: Potency [2] | outcome [4] | outcome [5] | Potency [6] | Potency [7] | outcome [8]

Cc1ccccc1C(OCCN(C)C)c1ccccc1 (stereo not drawn)
inactive: Potency [2] | outcome [5] | Potency [9] | Potency [6] | Potency [7] | outcome [8]

OC(Cn1cncn1)(Cn1cncn1)c1ccc(F)cc1F
inactive: Potency [2] | outcome [4] | outcome [5] | Potency [9] | activity change, positive = activation ([10]; at 42.5 µM (top of the series)) 4.61% | activity change, positive = activation ([10]; at 92.4 µM (top of the series)) 8.25% and 5.79% | Potency [6] | Potency [7] | outcome [8]

O=C(c1ccccc1)c1ccccc1
inactive: Potency [2] | outcome [4] | outcome [5] | Potency [6] | Potency [7] | outcome [8]

NC(=O)c1cnccn1
inactive: Potency [2] | outcome [3] | outcome [5] | Potency [9] | Potency [6] | Potency [7] | outcome [8]

Nc1ccc(C(=O)O)cc1
inactive: Potency [2] | outcome [4] | outcome [5] | Potency [6] | Potency [7] | outcome [8]

Oc1ccc(/C=C/c2cc(O)cc(O)c2)cc1
active: activity change, positive = activation ([10]; at 42.5 µM (top of the series)) 132% | activity change, positive = activation ([10]; at 92.4 µM (top of the series)) 0.861% and 27.4% | Potency [7] 19.7 µM
inactive: Potency [2] | Potency [9] | Potency [6] | outcome [8]

O=C(O)CS
inactive: Potency [2] | outcome [3] | outcome [5] | Potency [6] | Potency [7] | outcome [8]

CCCC(O)C(CC)CO (stereo not drawn)
inactive: Potency [2] | outcome [4] | outcome [5] | Potency [6] | Potency [7] | outcome [8]

Nc1ccn([C@H]2CC[C@@H](CO)O2)c(=O)n1
inactive: Potency [2] | outcome [3] | outcome [5] | Potency [6] | Potency [7] | outcome [8]

CC(=O)NS(=O)(=O)c1ccc(N)cc1
inactive: Potency [2] | outcome [5] | Potency [6] | Potency [7] | outcome [8]

NC(N)=O
inactive: Potency [2] | outcome [4] | outcome [5] | Potency [6] | Potency [7] | outcome [8]

CC(=O)OCC(COC(C)=O)OC(C)=O
inactive: Potency [2] | outcome [4] | outcome [5] | Potency [9] | Potency [6] | Potency [7] | outcome [8]

Cc1cc(=O)n(-c2ccccc2)n1C
inactive: Potency [2] | outcome [5] | Potency [9] | Potency [6] | Potency [7] | outcome [8]

CCCNC(=O)NS(=O)(=O)c1ccc(Cl)cc1
inactive: Potency [2] | outcome [4] | outcome [5] | Potency [6] | Potency [7] | outcome [8]

CC1(C)[C@@H]2CC[C@@]1(C)C(=O)C2
inactive: Potency [2] | outcome [4] | outcome [5] | Potency [9] | Potency [6] | Potency [7] | outcome [8]

Cc1ccc(O)cc1
inactive: Potency [2] | outcome [5] | Potency [6] | Potency [7] | outcome [8]

O=C1CN(/N=C/c2ccc([N+](=O)[O-])o2)C(=O)N1
active: Potency [9] 19.3 µM and 30.6 µM and 21.1 µM
inactive: Potency [2] | outcome [4] | outcome [5] | Potency [6] | Potency [7] | outcome [8]
